High-throughput results (PubChem BioAssay)
ERa SRC1 inh: ERα–SRC-1 coactivator interaction inhibitors, primary screen, biochemical, TR-FRET, ERα LBD, estradiol-bound; Estrogen receptor (Homo sapiens), P03372; TR-FRET ER-alpha LBD / SRC-1 peptide; inhibition, % at 25.6 µM; 1.7% of 86,000 active; AID 629, 2007; in the data active means inhibition above about 50%;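 further: 0% = receptor plus peptide control and 100% = peptide only without receptor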
LYP act: LYP phosphatase activators, primary screen, biochemical, DiFMUP fluorescence, 2 µM; Tyrosine-protein phosphatase non-receptor type 22 (Homo sapiens), Q9Y2R2; recombinant LYP; 0 = plate median, 100 = signal doubled; activation, % at 2 µM; 0.11% of 96,000 active; AID 697, 2007;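 active means activation at 2 µM above a set limit, the mean plus 5 SD, cut at about 37% in these data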
ERb SRC1 inh: inhibitors of ERβ-SRC1 coactivator interaction, primary screen, biochemical, TR-FRET, ERβ LBD, SRC-1 peptide; Estrogen receptor beta (Homo sapiens), Q92731; TR-FRET ER-beta LBD / SRC1-Cy5 peptide binding; receptor agonist-loaded with 1 µM estradiol; inhibition, % at 25.6 µM; 1.3% of 86,000 active;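 active means compounds whose percent inhibition of the receptor-coactivator binding signal exceeds about 50% in the single-dose screen, limit read from the data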;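 further: 0% = receptor plus peptide wells without compound and 100% = peptide-only wells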
LYP inh 2: PTPN22 phosphatase inhibitors, primary screen, biochemical, DiFMUP fluorescence, 2 µM; recombinant LYP catalytic domain; AID 640, 2007; Tyrosine-protein phosphatase non-receptor type 22 (Homo sapiens), Q9Y2R2; 0.21% of 96,000 active; inhibition, % at 2 µM;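 active means inhibition at 2 µM at or above a set limit, the screen mean plus 3 SD, cut at about 24% in these data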;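 further: 0% = DMSO with enzyme and 100% = enzyme fully blocked by orthovanadate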
FAK blocker: FAK kinase inhibitors, primary screen, biochemical; 0.84% of 97,000 active; inhibition, %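 (tested at 7 µM)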; biochemical FAK kinase activity assay; Focal adhesion kinase 1 (Homo sapiens), Q05397; in the data active means inhibition above about 19%;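 further: 0% = DMSO and 100% = reference compound high control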
Target sequence (Q05397 whole entry, looked up): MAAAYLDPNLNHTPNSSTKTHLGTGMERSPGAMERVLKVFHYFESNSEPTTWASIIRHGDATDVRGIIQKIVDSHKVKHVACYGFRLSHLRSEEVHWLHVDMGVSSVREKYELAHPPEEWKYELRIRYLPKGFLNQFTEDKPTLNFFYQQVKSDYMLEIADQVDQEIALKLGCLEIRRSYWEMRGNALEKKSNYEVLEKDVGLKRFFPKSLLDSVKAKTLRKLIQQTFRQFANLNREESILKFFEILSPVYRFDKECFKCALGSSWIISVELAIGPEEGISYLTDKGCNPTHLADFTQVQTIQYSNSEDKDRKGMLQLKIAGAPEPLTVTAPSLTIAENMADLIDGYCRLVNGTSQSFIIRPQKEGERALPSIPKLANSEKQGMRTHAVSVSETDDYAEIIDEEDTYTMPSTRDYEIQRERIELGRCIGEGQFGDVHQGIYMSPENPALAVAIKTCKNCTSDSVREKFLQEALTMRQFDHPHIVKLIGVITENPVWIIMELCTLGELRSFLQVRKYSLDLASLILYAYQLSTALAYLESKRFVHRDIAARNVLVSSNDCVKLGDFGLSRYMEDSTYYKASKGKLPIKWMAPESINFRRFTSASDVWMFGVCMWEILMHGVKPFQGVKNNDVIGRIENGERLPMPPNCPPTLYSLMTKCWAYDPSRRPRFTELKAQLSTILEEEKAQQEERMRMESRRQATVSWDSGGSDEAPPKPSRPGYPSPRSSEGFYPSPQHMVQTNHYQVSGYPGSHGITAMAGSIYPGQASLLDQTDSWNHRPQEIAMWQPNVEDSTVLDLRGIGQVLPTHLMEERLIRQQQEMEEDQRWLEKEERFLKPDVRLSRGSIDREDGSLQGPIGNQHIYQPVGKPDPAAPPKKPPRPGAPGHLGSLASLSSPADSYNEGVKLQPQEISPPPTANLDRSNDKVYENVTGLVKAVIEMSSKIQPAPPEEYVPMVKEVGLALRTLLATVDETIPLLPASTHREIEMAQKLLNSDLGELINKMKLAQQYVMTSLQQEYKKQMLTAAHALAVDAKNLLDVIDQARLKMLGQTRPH
ERa coact pot: enhancers of ERα–SRC-1 coactivator binding, primary screen, biochemical, TR-FRET, ERα LBD, low estradiol. AID 639, 2007. TR-FRET ERalpha-LBD/SRC-Cy5 coactivator binding, 2 h; 100 = basal binding, no effect. Estrogen receptor (Homo sapiens), P03372. 1.3% of 86,000 active. coactivator binding (% of control), % at 25.6 µM; in the data active means activity above about 200%;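 further: binding measured in presence of low estradiol as agonist stimulus; 0% = peptide alone without receptor and 100% = receptor with peptide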
An asterisk follows results filed as active; [ ] = remark or other dose. The list is not random: actives were taken first. Their share in the collection is about 3.4%.

What do the screens show for `COc1ccc(-c2nnn(CC(=O)Nc3sc4c(c3C#N)CCCC4)n2)cc1`?
ERa SRC1 inh: 51*[fluorescence artefact?]; LYP act: 0; ERb SRC1 inh: 24; LYP inh 2: -2; FAK blocker: 0; ERa coact pot: 115

What do the screens show for `O=C(NCCO)c1ccc2nc(-c3ccco3)c(-c3ccco3)nc2c1`?
ERa SRC1 inh: 64*; LYP act: -4; ERb SRC1 inh: 87*[fluorescence artefact?]; LYP inh 2: 7; FAK blocker: 7; ERa coact pot: 16

Results for COC(=O)c1ccc(CSc2nc3c(cnn3-c3ccccc3)c(=O)[nH]2)o1 ?
ERa SRC1 inh: -38; LYP act: -3; ERb SRC1 inh: -18; LYP inh 2: -2; FAK blocker: -4; ERa coact pot: 258*[fluorescence artefact?]

How did O=C(NC(NC(=O)c1ccccc1)c1ccccc1)c1ccccc1 do in these assays?
ERa SRC1 inh: -2; LYP act: 12; ERb SRC1 inh: 0; LYP inh 2: -11; FAK blocker: 5; ERa coact pot: 92

How did O=C(OCCN=C1NS(=O)(=O)c2ccccc21)C1CC(=O)N(c2ccc3ccccc3c2)C1 (configuration not stated) do in these assays?
ERa SRC1 inh: 2; LYP act: 4; ERb SRC1 inh: 4; LYP inh 2: -5; FAK blocker: 1; ERa coact pot: 101

What do the screens show for `COc1ccc(C(=O)NC(=O)Nc2cc(C)ccn2)cc1`?
ERa SRC1 inh: 17; LYP act: -4; ERb SRC1 inh: -20; LYP inh 2: 2; FAK blocker: 6; ERa coact pot: 210*

Results for COc1ccc2nc(NC(=O)c3cc(C)oc3C)sc2c1 ?
ERa SRC1 inh: 12; LYP act: -2; ERb SRC1 inh: 4; LYP inh 2: 2; FAK blocker: 0; ERa coact pot: 208*

Results for COc1cc([N+](=O)[O-])ccc1N/C=C/C(=O)c1cccs1 ?
ERa SRC1 inh: 4; LYP act: -4; ERb SRC1 inh: 1; LYP inh 2: 7; FAK blocker: 2; ERa coact pot: 116

What do the screens show for `COCCNC(=O)c1ccc(CS(=O)(=O)c2ccc(C)cc2)o1`?
ERa SRC1 inh: -6; LYP act: -5; ERb SRC1 inh: 3; LYP inh 2: 4; FAK blocker: 4; ERa coact pot: 126

How did CC(=O)c1c(C)nc(-c2ccc3c(c2)OCO3)n1O do in these assays?
ERa SRC1 inh: -5; LYP act: 13; ERb SRC1 inh: 1; LYP inh 2: -14; FAK blocker: 2; ERa coact pot: 667*[fluorescence artefact?]

How did Cc1ccc(-n2c(CNc3ccc(F)cc3)nnc2SCC(N)=O)cc1 do in these assays?
ERa SRC1 inh: -7; LYP act: 4; ERb SRC1 inh: -7; LYP inh 2: -5; FAK blocker: -2; ERa coact pot: 98

What do the screens show for `Cc1sc2ncnc(SC(C)C#N)c2c1C` (configuration not stated)?
ERa SRC1 inh: 6; LYP act: -3; ERb SRC1 inh: -2; LYP inh 2: 1; FAK blocker: 8; ERa coact pot: 93

Results for COc1ccc(N2CCN(C(=O)c3ccc(CNc4c(N5CCOCC5)c(=O)c4=O)cc3)CC2)cc1 ?
ERa SRC1 inh: -4; LYP act: -10; ERb SRC1 inh: -7; LYP inh 2: 7; FAK blocker: -6; ERa coact pot: 110

What do the screens show for `CC(=O)CCc1c(C)c2cccc(C)c2[nH]c1=O`?
ERa SRC1 inh: 4; ERb SRC1 inh: 82*[fluorescence artefact?]; ERa coact pot: 95

Results for CCOC(=O)c1cc(C#N)c(SCC(=O)c2cc(C#N)c(SC)nc2C)nc1C ?
ERa SRC1 inh: 35; ERb SRC1 inh: 32; ERa coact pot: 288*

How did Cc1cc2cc(CNS(=O)(=O)c3ccc4ccccc4c3)ccc2n1C do in these assays?
ERa SRC1 inh: 27; LYP act: 5; ERb SRC1 inh: -2; LYP inh 2: -8; FAK blocker: -3; ERa coact pot: 651*[fluorescence artefact?]

What do the screens show for `COc1cccc(-c2[nH]nc3c2C(c2ccoc2)C(C#N)=C(N)O3)c1` (configuration not stated)?
ERa SRC1 inh: 50; LYP act: 5; ERb SRC1 inh: 58*; LYP inh 2: -3; FAK blocker: 3; ERa coact pot: 65

Results for O=C(CSc1ccc(Cl)cc1)Nc1ccc(N2CCN(C(=O)c3ccco3)CC2)cc1 ?
ERa SRC1 inh: 64*[fluorescence artefact?]; LYP act: -7; ERb SRC1 inh: 29; LYP inh 2: 9; FAK blocker: 7; ERa coact pot: 60

What do the screens show for `COc1ccc(OC2C(=O)N(Cc3ccc4c(c3)OCO4)C2c2cccs2)cc1` (configuration not stated)?
LYP act: 1; LYP inh 2: 2; FAK blocker: 3

What do the screens show for `CCOC(=O)N1CCN(c2ncnc3c2oc2nc(C(C)C)c4c(c23)CCC4)CC1`?
ERa SRC1 inh: 7; ERb SRC1 inh: 29; ERa coact pot: 312*[fluorescence artefact?]

What do the screens show for `CCOc1ccccc1N1CSC2=C(C#N)C(c3c(OC)ccc4ccccc34)CC(=O)N2C1` (configuration not stated)?
ERa SRC1 inh: -2; LYP act: -13; ERb SRC1 inh: 17; LYP inh 2: 12; FAK blocker: 3; ERa coact pot: 376*

How did CCOC(=O)c1ccc(NC(=O)CSc2nnc(-c3cccs3)n2C)cc1 do in these assays?
ERa SRC1 inh: 6; LYP act: 0; ERb SRC1 inh: -1; LYP inh 2: -8; FAK blocker: -1; ERa coact pot: 149

Results for CCSc1nnc(NC(=O)CSc2nc(CC)nc3c2c(=O)n(C)c(=O)n3C)s1 ?
ERa SRC1 inh: -2; LYP act: 4; ERb SRC1 inh: 1; LYP inh 2: -4; FAK blocker: 0; ERa coact pot: 254*

What do the screens show for `CC(OC(=O)c1ccco1)C(=O)NC1CCCCC1` (configuration not stated)?
ERa SRC1 inh: -4; LYP act: -30; ERb SRC1 inh: -1; LYP inh 2: 28*; FAK blocker: -2; ERa coact pot: 100

How did O=C(CSc1nnnn1-c1ccccc1)Nc1nsc(-c2ccc(Cl)cc2)n1 do in these assays?
ERa SRC1 inh: 73*; ERb SRC1 inh: 39; ERa coact pot: 141

How did O=C(COC(=O)CCCSc1nc2ccccc2[nH]1)NC(=O)NC1CCCC1 do in these assays?
ERa SRC1 inh: 1; LYP act: 0; ERb SRC1 inh: 9; LYP inh 2: 3; FAK blocker: 13; ERa coact pot: 97

How did Cc1ccc2nc(NC(=S)NC(=O)c3cccs3)sc2c1 do in these assays?
LYP act: -28; LYP inh 2: 30*; FAK blocker: -1
